Measurements as given in ChEMBL document CHEMBL1961873, “Compounds: GSK PKIS; Assays: Nanosyn kinase panel” (2012).

How the values were obtained:
[1] = molecular target: Tyrosine-protein kinase Fer (Homo sapiens) (UniProt P16591); details: at 1 µM
[2] = molecular target: Tyrosine-protein kinase Fes/Fps (Homo sapiens) (UniProt P07332); details: at 0.1 µM
[3] = molecular target: Tyrosine-protein kinase Fes/Fps (Homo sapiens) (UniProt P07332); details: at 1 µM
[4] = molecular target: Fibroblast growth factor receptor 1 (Homo sapiens) (UniProt P11362); details: at 0.1 µM
[5] = molecular target: Fibroblast growth factor receptor 1 (Homo sapiens) (UniProt P11362); details: at 1 µM
[6] = molecular target: Fibroblast growth factor receptor 2 (Homo sapiens) (UniProt P21802); details: at 0.1 µM
[7] = molecular target: Fibroblast growth factor receptor 2 (Homo sapiens) (UniProt P21802); details: at 1 µM
[8] = molecular target: Fibroblast growth factor receptor 3 (Homo sapiens) (UniProt P22607); details: at 0.1 µM
[9] = molecular target: Fibroblast growth factor receptor 3 (Homo sapiens) (UniProt P22607); details: at 1 µM
[10] = molecular target: Fibroblast growth factor receptor 4 (Homo sapiens) (UniProt P22455); details: at 0.1 µM
[11] = molecular target: Fibroblast growth factor receptor 4 (Homo sapiens) (UniProt P22455); details: at 1 µM
[12] = molecular target: Tyrosine-protein kinase Fgr (Homo sapiens) (UniProt P09769); details: at 0.1 µM
[13] = molecular target: Tyrosine-protein kinase Fgr (Homo sapiens) (UniProt P09769); details: at 1 µM
[14] = molecular target: Vascular endothelial growth factor receptor 1 (Homo sapiens) (UniProt P17948); details: at 0.1 µM
[15] = molecular target: Vascular endothelial growth factor receptor 1 (Homo sapiens) (UniProt P17948); details: at 1 µM
[16] = molecular target: Receptor-type tyrosine-protein kinase FLT3 (Homo sapiens) (UniProt P36888); details: at 0.1 µM
[17] = molecular target: Receptor-type tyrosine-protein kinase FLT3 (Homo sapiens) (UniProt P36888); details: at 1 µM
[18] = test system: T1, Receptor-type tyrosine-protein kinase FLT3 (Homo sapiens), P36888 [D835Y]; details: at 0.1 µM
T1 sequence (whole entry): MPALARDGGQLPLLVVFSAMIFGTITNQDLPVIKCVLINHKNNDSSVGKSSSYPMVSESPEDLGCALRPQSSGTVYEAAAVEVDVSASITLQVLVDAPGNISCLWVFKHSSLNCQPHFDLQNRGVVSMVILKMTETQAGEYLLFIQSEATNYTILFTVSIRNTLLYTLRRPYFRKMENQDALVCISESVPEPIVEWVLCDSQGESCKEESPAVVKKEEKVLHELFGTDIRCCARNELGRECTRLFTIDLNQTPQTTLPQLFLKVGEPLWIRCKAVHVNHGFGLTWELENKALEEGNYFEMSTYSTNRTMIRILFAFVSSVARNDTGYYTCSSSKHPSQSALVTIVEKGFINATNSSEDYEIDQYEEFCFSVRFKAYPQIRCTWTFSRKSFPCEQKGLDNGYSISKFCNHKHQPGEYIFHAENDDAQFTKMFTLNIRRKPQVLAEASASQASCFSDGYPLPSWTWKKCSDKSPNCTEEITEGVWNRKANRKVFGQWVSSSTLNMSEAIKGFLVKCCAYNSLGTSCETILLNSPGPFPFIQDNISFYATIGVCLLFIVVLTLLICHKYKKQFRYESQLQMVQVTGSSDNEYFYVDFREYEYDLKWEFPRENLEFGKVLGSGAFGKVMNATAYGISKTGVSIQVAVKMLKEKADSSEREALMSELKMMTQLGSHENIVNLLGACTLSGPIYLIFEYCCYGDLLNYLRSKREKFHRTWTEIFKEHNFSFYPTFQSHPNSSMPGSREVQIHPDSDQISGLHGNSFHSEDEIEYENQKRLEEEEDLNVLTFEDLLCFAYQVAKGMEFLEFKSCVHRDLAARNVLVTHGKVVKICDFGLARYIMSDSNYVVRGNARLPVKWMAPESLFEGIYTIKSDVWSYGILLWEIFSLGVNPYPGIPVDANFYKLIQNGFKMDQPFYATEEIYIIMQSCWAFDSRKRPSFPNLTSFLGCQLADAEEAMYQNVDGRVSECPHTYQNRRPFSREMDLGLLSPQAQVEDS

[19] = molecular target: Non-receptor tyrosine-protein kinase TYK2 (Homo sapiens) (UniProt P29597); details: at 1 µM;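 further: values are mean percent inhibition of TYK2 kinase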
[20] = molecular target: T2, Tyrosine-protein kinase receptor TYRO3 (Homo sapiens) (UniProt Q06418); details: at 0.1 µM;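 further: reported percentages are averaged inhibition values of TYRO3 kinase activity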
T2 sequence (whole entry): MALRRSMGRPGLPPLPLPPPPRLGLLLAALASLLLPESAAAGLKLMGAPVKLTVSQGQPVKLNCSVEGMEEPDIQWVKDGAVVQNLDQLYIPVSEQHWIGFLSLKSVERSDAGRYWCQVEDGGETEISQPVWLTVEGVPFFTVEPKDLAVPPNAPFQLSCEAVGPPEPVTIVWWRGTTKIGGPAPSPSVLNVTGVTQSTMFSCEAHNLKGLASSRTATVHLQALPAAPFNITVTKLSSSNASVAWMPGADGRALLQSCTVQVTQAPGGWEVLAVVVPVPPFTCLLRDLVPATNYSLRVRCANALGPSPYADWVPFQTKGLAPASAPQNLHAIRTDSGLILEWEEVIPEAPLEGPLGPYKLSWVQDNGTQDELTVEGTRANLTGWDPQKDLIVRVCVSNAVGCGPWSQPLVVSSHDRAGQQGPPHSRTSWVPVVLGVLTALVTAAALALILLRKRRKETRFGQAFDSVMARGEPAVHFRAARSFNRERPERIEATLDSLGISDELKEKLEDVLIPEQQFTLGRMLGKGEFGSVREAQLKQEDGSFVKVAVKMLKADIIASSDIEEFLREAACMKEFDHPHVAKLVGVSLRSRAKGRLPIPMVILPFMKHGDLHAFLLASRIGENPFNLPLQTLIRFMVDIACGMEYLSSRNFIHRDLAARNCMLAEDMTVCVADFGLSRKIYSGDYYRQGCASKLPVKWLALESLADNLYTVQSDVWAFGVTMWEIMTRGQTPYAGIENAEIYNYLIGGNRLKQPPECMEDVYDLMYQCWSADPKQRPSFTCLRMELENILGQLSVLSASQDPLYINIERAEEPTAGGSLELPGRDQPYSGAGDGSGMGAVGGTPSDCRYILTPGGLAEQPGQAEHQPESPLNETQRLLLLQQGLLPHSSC

Sequence of Fibroblast growth factor receptor 2 (Homo sapiens) (P21802 22-821 limits assumed): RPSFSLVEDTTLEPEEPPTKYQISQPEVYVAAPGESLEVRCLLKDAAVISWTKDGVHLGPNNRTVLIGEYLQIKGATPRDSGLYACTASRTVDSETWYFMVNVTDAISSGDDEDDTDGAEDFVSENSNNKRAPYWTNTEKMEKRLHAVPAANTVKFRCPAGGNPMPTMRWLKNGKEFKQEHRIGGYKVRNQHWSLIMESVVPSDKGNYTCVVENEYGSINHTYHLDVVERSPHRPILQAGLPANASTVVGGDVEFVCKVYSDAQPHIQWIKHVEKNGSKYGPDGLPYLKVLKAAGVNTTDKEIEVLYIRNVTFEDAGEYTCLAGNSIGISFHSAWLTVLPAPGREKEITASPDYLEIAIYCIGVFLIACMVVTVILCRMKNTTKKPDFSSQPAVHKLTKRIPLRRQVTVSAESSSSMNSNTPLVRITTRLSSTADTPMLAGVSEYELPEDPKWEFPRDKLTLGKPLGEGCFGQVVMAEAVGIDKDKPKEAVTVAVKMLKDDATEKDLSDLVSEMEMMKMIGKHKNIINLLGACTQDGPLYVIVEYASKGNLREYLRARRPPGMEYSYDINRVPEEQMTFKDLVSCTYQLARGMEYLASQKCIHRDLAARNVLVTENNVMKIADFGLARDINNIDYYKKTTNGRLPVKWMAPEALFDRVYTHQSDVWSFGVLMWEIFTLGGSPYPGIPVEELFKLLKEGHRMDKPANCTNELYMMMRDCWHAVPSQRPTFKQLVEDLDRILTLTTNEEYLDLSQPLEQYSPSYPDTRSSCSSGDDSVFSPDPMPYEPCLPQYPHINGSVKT
Sequence of Tyrosine-protein kinase Fgr (Homo sapiens) (P09769 2-529 limits assumed): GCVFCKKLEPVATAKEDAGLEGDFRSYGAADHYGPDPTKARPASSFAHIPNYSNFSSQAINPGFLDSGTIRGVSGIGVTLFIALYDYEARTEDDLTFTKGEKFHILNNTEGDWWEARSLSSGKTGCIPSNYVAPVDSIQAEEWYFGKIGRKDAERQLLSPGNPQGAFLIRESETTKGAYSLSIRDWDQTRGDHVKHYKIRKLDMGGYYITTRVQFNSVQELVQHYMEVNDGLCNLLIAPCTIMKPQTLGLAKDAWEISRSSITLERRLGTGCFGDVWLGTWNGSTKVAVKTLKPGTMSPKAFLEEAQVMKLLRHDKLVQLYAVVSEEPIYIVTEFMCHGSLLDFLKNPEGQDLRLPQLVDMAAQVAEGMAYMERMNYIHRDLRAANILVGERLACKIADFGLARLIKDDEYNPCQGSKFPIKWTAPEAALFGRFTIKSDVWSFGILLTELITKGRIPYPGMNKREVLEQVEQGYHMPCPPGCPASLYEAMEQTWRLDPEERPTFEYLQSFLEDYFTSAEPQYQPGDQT
Sequence of Tyrosine-protein kinase Fer (Homo sapiens) (P16591 whole entry, looked up): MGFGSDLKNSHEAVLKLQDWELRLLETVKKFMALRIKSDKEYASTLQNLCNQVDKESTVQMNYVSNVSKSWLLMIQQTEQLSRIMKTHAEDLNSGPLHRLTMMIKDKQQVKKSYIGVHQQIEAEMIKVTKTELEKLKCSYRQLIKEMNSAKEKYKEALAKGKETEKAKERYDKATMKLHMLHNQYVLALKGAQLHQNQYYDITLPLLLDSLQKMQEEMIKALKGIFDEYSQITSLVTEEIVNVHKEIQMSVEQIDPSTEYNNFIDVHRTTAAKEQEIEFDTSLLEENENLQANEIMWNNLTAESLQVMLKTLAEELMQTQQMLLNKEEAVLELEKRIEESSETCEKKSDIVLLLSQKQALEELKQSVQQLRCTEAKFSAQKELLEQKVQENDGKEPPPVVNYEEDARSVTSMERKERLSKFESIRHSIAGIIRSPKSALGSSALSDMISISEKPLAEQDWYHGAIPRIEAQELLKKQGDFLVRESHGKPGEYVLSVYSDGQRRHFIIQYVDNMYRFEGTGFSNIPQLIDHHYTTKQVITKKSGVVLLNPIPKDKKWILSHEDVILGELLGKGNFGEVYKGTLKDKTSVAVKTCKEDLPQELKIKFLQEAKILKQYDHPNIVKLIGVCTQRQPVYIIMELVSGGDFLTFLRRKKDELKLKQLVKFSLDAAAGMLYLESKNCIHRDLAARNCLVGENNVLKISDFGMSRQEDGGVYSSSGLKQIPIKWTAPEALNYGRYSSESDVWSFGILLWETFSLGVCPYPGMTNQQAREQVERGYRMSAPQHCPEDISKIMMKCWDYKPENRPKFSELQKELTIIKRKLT
Sequence of Non-receptor tyrosine-protein kinase TYK2 (Homo sapiens) (P29597 whole entry): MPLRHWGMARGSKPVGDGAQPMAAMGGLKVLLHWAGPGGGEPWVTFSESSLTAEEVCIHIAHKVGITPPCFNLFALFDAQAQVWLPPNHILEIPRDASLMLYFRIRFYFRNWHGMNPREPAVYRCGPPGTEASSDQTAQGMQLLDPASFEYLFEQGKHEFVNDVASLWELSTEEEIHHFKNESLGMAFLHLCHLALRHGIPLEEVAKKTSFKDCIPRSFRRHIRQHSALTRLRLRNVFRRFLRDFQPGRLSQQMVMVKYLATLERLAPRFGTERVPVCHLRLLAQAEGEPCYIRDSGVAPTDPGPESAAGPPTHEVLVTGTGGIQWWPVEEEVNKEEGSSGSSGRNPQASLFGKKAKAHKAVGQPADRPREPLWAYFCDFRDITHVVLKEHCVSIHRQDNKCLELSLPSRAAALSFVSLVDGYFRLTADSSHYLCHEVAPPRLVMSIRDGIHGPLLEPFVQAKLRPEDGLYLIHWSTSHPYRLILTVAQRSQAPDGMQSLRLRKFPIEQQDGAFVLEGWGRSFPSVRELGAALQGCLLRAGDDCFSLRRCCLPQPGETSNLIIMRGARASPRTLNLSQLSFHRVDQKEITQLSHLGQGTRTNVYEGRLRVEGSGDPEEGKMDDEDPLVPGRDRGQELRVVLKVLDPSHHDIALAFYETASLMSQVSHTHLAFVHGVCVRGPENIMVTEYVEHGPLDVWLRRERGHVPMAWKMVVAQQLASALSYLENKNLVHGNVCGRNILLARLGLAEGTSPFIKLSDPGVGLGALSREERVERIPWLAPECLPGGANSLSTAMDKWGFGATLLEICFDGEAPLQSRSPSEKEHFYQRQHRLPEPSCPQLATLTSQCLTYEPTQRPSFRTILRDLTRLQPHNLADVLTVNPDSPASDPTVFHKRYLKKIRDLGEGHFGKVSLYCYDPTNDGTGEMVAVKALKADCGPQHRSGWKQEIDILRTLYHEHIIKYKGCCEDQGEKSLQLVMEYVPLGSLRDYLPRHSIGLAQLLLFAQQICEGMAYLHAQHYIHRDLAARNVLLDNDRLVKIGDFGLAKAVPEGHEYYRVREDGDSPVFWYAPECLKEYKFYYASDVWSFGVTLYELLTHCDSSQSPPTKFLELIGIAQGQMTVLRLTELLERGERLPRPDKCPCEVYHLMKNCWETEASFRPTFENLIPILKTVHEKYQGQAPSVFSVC
Sequence of Fibroblast growth factor receptor 4 (Homo sapiens) (P22455 22-802 limits assumed): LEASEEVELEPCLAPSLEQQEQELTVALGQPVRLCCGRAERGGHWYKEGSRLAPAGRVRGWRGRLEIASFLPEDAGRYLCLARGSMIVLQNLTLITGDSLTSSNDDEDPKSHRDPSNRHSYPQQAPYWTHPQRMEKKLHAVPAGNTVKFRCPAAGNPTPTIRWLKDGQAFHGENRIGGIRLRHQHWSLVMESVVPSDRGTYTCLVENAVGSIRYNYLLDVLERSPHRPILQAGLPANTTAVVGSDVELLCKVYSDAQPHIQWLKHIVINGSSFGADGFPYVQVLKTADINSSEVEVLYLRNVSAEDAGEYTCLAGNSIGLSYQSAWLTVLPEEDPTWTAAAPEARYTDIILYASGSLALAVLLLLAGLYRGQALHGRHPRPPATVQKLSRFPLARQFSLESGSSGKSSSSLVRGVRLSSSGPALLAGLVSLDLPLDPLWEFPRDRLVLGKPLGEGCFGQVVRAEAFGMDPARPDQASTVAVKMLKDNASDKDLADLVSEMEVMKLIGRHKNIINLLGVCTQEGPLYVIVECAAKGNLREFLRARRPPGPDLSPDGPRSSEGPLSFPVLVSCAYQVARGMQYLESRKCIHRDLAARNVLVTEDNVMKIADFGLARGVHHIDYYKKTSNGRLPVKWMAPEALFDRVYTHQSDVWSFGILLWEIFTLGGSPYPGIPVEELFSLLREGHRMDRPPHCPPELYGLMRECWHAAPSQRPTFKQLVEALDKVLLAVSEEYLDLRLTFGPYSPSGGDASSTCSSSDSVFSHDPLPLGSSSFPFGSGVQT
Sequence of Fibroblast growth factor receptor 3 (Homo sapiens) (P22607 23-806 limits assumed): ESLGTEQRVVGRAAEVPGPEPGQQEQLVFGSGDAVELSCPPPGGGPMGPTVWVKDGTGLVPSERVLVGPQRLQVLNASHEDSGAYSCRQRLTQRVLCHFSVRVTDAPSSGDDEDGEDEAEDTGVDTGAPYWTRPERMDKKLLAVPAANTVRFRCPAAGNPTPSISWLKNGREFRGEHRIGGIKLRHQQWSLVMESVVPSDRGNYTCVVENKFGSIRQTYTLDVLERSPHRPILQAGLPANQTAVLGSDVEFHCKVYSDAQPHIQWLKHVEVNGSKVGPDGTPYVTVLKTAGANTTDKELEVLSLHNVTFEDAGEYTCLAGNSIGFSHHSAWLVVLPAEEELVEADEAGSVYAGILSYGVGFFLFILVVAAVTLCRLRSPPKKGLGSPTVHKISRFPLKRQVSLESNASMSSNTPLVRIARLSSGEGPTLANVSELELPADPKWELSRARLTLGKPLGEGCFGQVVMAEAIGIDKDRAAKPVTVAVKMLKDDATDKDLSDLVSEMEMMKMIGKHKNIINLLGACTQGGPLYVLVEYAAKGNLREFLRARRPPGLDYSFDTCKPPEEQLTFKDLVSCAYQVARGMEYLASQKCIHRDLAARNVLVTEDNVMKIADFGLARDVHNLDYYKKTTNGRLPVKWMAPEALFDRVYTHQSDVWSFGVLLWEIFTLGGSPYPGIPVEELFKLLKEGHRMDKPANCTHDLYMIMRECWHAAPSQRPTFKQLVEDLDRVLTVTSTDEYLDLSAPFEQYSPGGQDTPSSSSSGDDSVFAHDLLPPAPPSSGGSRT

SMILES	inhibition [1]	inhibition [2]	inhibition [3]	inhibition [4]	inhibition [5]	inhibition [6]	inhibition [7]	inhibition [8]	inhibition [9]	inhibition [10]	inhibition [11]	inhibition [12]	inhibition [13]	inhibition [14]	inhibition [15]	inhibition [16]	inhibition [17]	inhibition [18]	inhibition [19]	inhibition [20]
COc1cc(N2CCN(C(C)C)CC2)ccc1Nc1nc(Nc2cccc(F)c2C(=O)O)c2cc[nH]c2n1	75.6%	18.5%	63.7%	2.19%	6.27%	7.3%	9.34%	4.65%	8.48%	-2.62%	3.72%	4.76%	4%	1.38%	1.96%	0.4%	10.3%	0.23%	-2.8%	2.73%
CN(C)CCNC(=O)Nc1ccc(N(C)c2ccnc(Nc3ccc(CS(C)(=O)=O)cc3)n2)cc1	12.4%	3.36%	6.7%	27.9%	9.1%	5.38%	8.82%	6.17%	5.98%	1.63%	2.84%	1.07%	9.57%	4.18%	8.87%	16%	58.6%	-5.17%	-3.31%	2.66%
FC(F)(F)CNc1nccc(-c2cnn3ncccc23)n1	0.92%	2.11%	1.66%	4.83%	2.89%	4.25%	3.09%	3.73%	2.58%	1.62%	-0.36%	2.09%	3.01%	-0.04%	0.56%	0.41%	-1.47%	-2.63%	-2.6%	0.93%
COC(=O)Nc1nc2cc(Oc3ccc(NC(=O)Nc4ccccc4)cc3)ccc2[nH]1	3.19%	1.46%	1.32%	-5.22%	1.47%	1.69%	4.03%	5.75%	3.54%	0.83%	-0.59%	4.41%	3.18%	16.5%	22.1%	5.43%	14.2%	-4.53%	-1.49%	1.8%
COc1c(C(N)=O)cc(-c2ccc(Cl)cc2)cc1-c1ccc(S(N)(=O)=O)cc1	5.66%	3.78%	5.26%	7.12%	7.58%	5.92%	5.85%	5.11%	6.87%	4.18%	2.25%	0.21%	2.86%	-0.38%	2.07%	1.63%	3.25%	-1.44%	-6.53%	2.09%
OCCCNc1nccc(-c2c(-c3ccc(F)cc3)nn3cc(C(F)(F)F)ccc23)n1	2.56%	1.95%	2.62%	6%	6.47%	0.64%	3.29%	2.01%	1.53%	1.17%	0.98%	2.9%	8.24%	1.4%	3.41%	1.66%	3.11%	-1.23%	-1.77%	1.9%
COc1cc(N2CCN(C(C)C)CC2)ccc1Nc1nc(Nc2cccc3ncccc23)c2cc[nH]c2n1	44.4%	0.44%	10%	-4.53%	-4.83%	-2.09%	1.97%	0.3%	0.87%	0.6%	0.41%	-0.04%	3.16%	1.51%	0.56%	0.08%	1.34%	1.05%	2.42%	-2.4%
c1ccc(-c2n[nH]cc2-c2ccnc(-c3ccc(OCCn4ccnc4)cc3)c2)nc1	1.84%	-0.05%	-0.73%	-3.47%	3.09%	0.47%	2.51%	1.79%	4.74%	1.45%	4.5%	0.78%	2.78%	5.66%	29.5%	-0.04%	2.15%	2.71%	-0.27%	1.13%
CCCNc1cccc(-n2ncc3c(N/N=C/c4ccncc4)ncnc32)c1	9.15%	2.38%	5.6%	0.48%	3.31%	2.19%	19.4%	0.74%	8.88%	-1.49%	3.38%	18.9%	52%	2.98%	19.7%	4.53%	17.6%	7.74%	4.3%	5.05%
N#Cc1cccc(Nc2ncc(-c3ccccc3)o2)c1	5.33%	0.93%	1.79%	-4.35%	2.95%	2.66%	7.1%	2.72%	4.48%	-2.65%	3.3%	5.47%	13.5%	2.46%	9.52%	12%	61.8%	3.75%	-1.92%	1.76%
CS(=O)(=O)CCNCc1ccc(-c2ccc3ncnc(Nc4ccc(OCc5ccccc5)cc4)c3c2)o1	0.38%	3.93%	3.54%	6.5%	3.85%	3.26%	4.3%	4.56%	3.89%	1.63%	0.38%	5.33%	20.1%	2.38%	2.68%	2.34%	6.62%	-1.19%	-2.79%	3.45%
O=C(O[C@H]1CN[C@H](C#Cc2cc3ncnc(Nc4ccc5c(cnn5Cc5ccccc5)c4)c3s2)C1)N1CCOCC1	0.92%	-0.09%	-1.2%	-2.97%	-1.28%	-0.61%	-0.52%	0.4%	0.43%	0.54%	0.38%	2.54%	11.2%	-2.71%	0.04%	-2.76%	-3.41%	-5.14%	1.01%	-0.42%
